Screening data as filed in PubChem BioAssay.
Sampled rows, rich in hits. Any-hit rate of the full collection: about 1.4%.
RN4220 kill: growth inhibition of S. aureus RN4220, primary screen, OD600. 16 h. inhibition, % (concentration not given with the values). 330,000 tested, 0.33% active; in the data active means inhibition above about 85%;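 further: plate controls were untreated cells for no effect and reference antibiotic for full effect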
DUSP3 inh: VHR1 phosphatase inhibitors, primary screen, biochemical, absorbance, uHTS | Dual specificity protein phosphatase 3 (Homo sapiens), P51452 | recombinant VHR phosphatase, pNPP absorbance | inhibition, % at 13.3 µM | 290,000 tested, 0.52% active; in the data active means inhibition above about 50%
Target sequence (P51452 whole entry, looked up): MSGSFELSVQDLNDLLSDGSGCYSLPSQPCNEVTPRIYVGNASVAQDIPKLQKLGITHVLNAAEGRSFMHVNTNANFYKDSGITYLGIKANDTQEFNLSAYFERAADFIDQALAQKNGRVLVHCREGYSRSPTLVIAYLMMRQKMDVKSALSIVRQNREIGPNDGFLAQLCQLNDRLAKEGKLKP
Sa ugtP lethal: growth inhibition of ugtP-null S. aureus, primary screen, RN4220 ugtP deletion, OD600. AID 1259309, 2017. 16 h. 330,000 tested, 0.54% active. growth inhibition, % (test concentration not listed); in the data active means growth inhibition above about 68%;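 further: plate controls were untreated wells for no effect and antibiotic for full effect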
3CLpro inhibitor: SARS-CoV 3CLpro protease inhibitors, primary screen, biochemical, quenched FRET; recombinant SARS-CoV 3CLpro, quenched FRET peptide cleavage; inhibition, % at 6 µM; 290,000 tested, 0.14% active; AID 1706, 2009; in the data active means inhibition above about 12%
PrPC TRFRET: inhibitors of human cell surface prion protein PrPC, primary screen, cell-based, TR-FRET; 370,000 tested, 0.43% active; inhibition, % at 13.8 µM; TR-FRET read-out; AID 720596, 2013; Major prion protein (Homo sapiens), P04156; in the data active means inhibition above about 24%; further: 0% = median of the test wells and 100% = reference compound wells
BJeLR lethal: MLPCN primary cell-based screen for lethality selective to Ras in HRASV12 cells. BJeLR (HRASV12) viability, CellTiter-Glo ATP luminescence, 48 h. AID 1554, 2009. 300,000 tested, 0.17% active. inhibition, % (no concentration beside the values); in the data active means inhibition above about 50%
Starred values were filed as active, the others as inactive.

COc1ccccc1OC(=O)CCN1c2ccccc2Sc2ccccc21 was read as RN4220 kill -4, DUSP3 inh -6, Sa ugtP lethal 1, 3CLpro inhibitor -2, PrPC TRFRET 7 and BJeLR lethal 3.
Screening O=C(Nc1ccc(Cl)c(Cl)c1)OCc1cccnc1 returned RN4220 kill 100*, DUSP3 inh -20, Sa ugtP lethal 100*, 3CLpro inhibitor 4, PrPC TRFRET 13 and BJeLR lethal -4.
`Cc1noc(C)c1NC(=O)N(C)CC1Oc2ccc(NC(=O)Nc3ccc4c(c3)OCO4)cc2C(=O)N(C(C)CO)CC1C` (centres undefined) gave RN4220 kill 1 and Sa ugtP lethal 0.
Screening O=[N+]([O-])c1ccc(O)c(C=NNc2ccc(S(=O)(=O)O)cc2)c1 returned RN4220 kill 89*, Sa ugtP lethal 72 and PrPC TRFRET -15.
Cc1ccc(C[n+]2c(-c3ccc(C)cc3)cc(-c3ccc(C)cc3)cc2-c2ccc(C)cc2)cc1 was read as RN4220 kill 101*, Sa ugtP lethal 101* and BJeLR lethal 60*.
Screening Cc1cc(C)nc(NS(=O)(=O)c2ccc(NC(=O)Cc3ccc(F)cc3)cc2)n1 returned RN4220 kill 5, DUSP3 inh 54*, Sa ugtP lethal 6, 3CLpro inhibitor 0, PrPC TRFRET -5 and BJeLR lethal -4.
`CC1CCc2c(N3CCC(O)CC3)c(F)cc3c(=O)c(C(=O)O)cn1c23` (centres undefined) gave RN4220 kill 99*, Sa ugtP lethal 99* and PrPC TRFRET 1.
Screening CC1(C)S[C@@H]2[C@H](NC(=O)[C@H](N)c3ccccc3)C(=O)N2[C@H]1C(=O)OC1OC(=O)c2ccccc21 (some centres undefined) returned PrPC TRFRET 4.
Screening Cc1noc(C)c1S(=O)(=O)Nc1ccc2c(c1)CC(=O)N(C(C)CO)CC(C)C(CN(C)S(=O)(=O)c1ccc(F)cc1)O2 (centres undefined) returned RN4220 kill 6 and Sa ugtP lethal 5.
For COc1cc(NC(=O)COc2ccc(-n3ccnc3)cc2)cc(OC)c1 the results were RN4220 kill 2, DUSP3 inh 7, Sa ugtP lethal 6, 3CLpro inhibitor 2, PrPC TRFRET 3 and BJeLR lethal 2.
For O=C(O)CCCN1C(=O)/C(=C\c2ccc(-c3nc4ccccc4s3)o2)SC1=S the results were RN4220 kill 47, DUSP3 inh 26, Sa ugtP lethal 100*, 3CLpro inhibitor 6, PrPC TRFRET 4 and BJeLR lethal 5.
O=C(Cn1c(/C=C/c2ccccc2)nc2ccccc21)Nc1ccc(F)cc1 was read as RN4220 kill 8, DUSP3 inh 51*, Sa ugtP lethal -15, 3CLpro inhibitor -4, PrPC TRFRET 0 and BJeLR lethal 6.
CCOC(=O)Cc1csc(NC(=O)CSc2nc(N)c3c(C)c(C)sc3n2)n1 was read as RN4220 kill 3, DUSP3 inh 50*, Sa ugtP lethal 5, 3CLpro inhibitor 0, PrPC TRFRET 11 and BJeLR lethal -4.
COC(=O)[C@@]1(Cc2ccc(F)cc2)C2c3cc(C(=O)N(C)C)n(Cc4ccccn4)c3CC2CN1C(=O)c1ccccc1 (some centres undefined) was read as RN4220 kill 8 and Sa ugtP lethal 2.
`O=C1Nc2ccccc2C1=NN=Cc1ccc(-c2ccc([N+](=O)[O-])cc2)o1` gave RN4220 kill 0 and Sa ugtP lethal 2.
`Cc1c(Cl)cnn1CC(=O)NC1C(=O)N2C(C(=O)O)=C(CSc3nnnn3C)CSC12` (centres undefined) gave RN4220 kill 100*, DUSP3 inh 3, Sa ugtP lethal 100*, 3CLpro inhibitor -2, PrPC TRFRET -8 and BJeLR lethal -1.
`CCOc1ccc(N=C2NC(=O)SC2=Cc2ccc(O)cc2)cc1` gave RN4220 kill 5 and Sa ugtP lethal -12.
For O=C1C=C(c2cc(Cl)cc(Cl)c2)CC(c2ccc(F)cc2)C1 (centres undefined) the results were RN4220 kill -8 and Sa ugtP lethal 16.
Screening CCOC(=O)c1nc(NNC(=O)c2ccc([N+](=O)[O-])cc2)sc1C returned RN4220 kill 3, DUSP3 inh 51*, Sa ugtP lethal -1, 3CLpro inhibitor -4, PrPC TRFRET -11 and BJeLR lethal 26.
